PubChem BioAssay (NCATS)
Inconclusive results are not listed. Active and inactive are the calls of the source. Unless noted, the call rests on the fitted dose curve; in most records, active means well fitted curve in the direction sought with a large enough effect; inconclusive means small, poorly fitted or top-dose-only effect, or another doubt; inactive means no such curve, though single readings can be large; an effect the other way counts as inactive or inconclusive. Where a SMILES comes first, the peptide text is derived from it.

Key:
[1] = AP1 Signaling Pathway (AID 357; active means well fitted curve in either direction with a large enough effect, not every such curve was filed as active;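 further: ME-180 reporter cells stimulated with EGF at its EC50 level; on the % scale 0 is the no-effect control and ±100 the full control effect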); details: ME-180 (cervical carcinoma) AP-1-bla reporter, EGF-induced, beta-lactamase ratio, 5 h; at 17.2 µM (top of the series) unless noted
Outline: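 Modulation of EGF-driven AP-1 transcription was assessed with a beta-lactamase reporter in ME-180 cells. Compound and EC50 EGF were co-incubated 5 hours at 37 °C before 2.5-hour CCF4 loading at room temperature and dual-emission reading.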

[2] = biological target: Glucocorticoid receptor (Homo sapiens) (UniProt P04150); experiment: GR-GFP Redistribution (AID 450;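 active means compounds whose dose series gives a full or clear partial fitted curve of increased nuclear translocation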; further: potency means the concentration at half of the fitted maximal effect)
Sequence of Glucocorticoid receptor (Homo sapiens) (P04150 whole entry, looked up, the tested form may be a part): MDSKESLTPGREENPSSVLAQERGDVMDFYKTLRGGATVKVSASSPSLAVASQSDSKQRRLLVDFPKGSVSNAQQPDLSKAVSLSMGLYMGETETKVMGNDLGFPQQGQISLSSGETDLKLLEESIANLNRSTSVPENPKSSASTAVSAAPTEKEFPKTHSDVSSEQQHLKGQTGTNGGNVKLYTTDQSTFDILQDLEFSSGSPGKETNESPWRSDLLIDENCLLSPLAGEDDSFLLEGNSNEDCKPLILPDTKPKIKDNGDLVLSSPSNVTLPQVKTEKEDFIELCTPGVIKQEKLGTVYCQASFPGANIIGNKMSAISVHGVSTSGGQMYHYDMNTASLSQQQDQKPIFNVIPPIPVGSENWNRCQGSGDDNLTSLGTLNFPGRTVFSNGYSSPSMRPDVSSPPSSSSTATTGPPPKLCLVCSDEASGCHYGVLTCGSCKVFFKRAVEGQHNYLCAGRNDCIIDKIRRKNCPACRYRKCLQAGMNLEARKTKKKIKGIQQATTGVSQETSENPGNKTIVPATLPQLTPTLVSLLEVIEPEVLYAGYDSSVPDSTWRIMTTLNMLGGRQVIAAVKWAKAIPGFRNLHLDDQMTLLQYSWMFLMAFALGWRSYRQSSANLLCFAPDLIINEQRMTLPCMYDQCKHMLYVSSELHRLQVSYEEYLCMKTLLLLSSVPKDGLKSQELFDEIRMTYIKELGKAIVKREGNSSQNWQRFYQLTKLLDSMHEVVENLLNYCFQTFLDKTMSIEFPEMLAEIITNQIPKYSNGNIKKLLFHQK

[3] = biological target: Glucocorticoid receptor (Homo sapiens) (UniProt P04150); experiment: GR-EFC Redistribution (AID 451; calls by dose curve; further: potency means the concentration at half of the fitted maximal effect); details: CHO-K1 GR-EFC translocation, beta-gal luminescence, 2 h
Outline: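 CHO-K1 cells expressing nuclear EA and GR-ED fragments of b-gal; compounds titrated up to 46 uM final, 2 h at 37 C. GR nuclear translocation read as complemented b-gal luminescence after 1 h RT detection.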

[4] = biological target: Mitogen-activated protein kinase 10 (Mus musculus) (UniProt Q61831); experiment: JNK3 AlphaScreen Assay (AID 530; active means well fitted curve in either direction with a large enough effect, not every such curve was filed as active;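 further: kinase came from lysate of stimulated human HepG2 cells; signal reports phosphorylation of biotinylated GST-cJun 1-79 at Ser73 with 10 µM ATP; on the % scale 0 is the no-effect control and ±100 the full control effect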)
Outline: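 Activity was read by AlphaScreen after JNK3-containing HepG2 lysate (cytokine pre-activated) phosphorylated biotinylated GST-cJun with 10 uM ATP at room temperature. Phospho-Ser73 cJun antibody with Protein-A acceptor beads provided detection.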

[5] = biological target: 3',5'-cyclic-AMP phosphodiesterase 4B (Homo sapiens) (UniProt Q07343); experiment: qHTS Assay for Inhibitors of PDE-IV (AID 607; active means well fitted activation curve with a large enough effect in the main read-out, with a control signal flat, not every such curve was filed as active; further: % of control where 0% means no effect)
Sequence of 3',5'-cyclic-AMP phosphodiesterase 4B (Homo sapiens) (Q07343 whole entry, looked up): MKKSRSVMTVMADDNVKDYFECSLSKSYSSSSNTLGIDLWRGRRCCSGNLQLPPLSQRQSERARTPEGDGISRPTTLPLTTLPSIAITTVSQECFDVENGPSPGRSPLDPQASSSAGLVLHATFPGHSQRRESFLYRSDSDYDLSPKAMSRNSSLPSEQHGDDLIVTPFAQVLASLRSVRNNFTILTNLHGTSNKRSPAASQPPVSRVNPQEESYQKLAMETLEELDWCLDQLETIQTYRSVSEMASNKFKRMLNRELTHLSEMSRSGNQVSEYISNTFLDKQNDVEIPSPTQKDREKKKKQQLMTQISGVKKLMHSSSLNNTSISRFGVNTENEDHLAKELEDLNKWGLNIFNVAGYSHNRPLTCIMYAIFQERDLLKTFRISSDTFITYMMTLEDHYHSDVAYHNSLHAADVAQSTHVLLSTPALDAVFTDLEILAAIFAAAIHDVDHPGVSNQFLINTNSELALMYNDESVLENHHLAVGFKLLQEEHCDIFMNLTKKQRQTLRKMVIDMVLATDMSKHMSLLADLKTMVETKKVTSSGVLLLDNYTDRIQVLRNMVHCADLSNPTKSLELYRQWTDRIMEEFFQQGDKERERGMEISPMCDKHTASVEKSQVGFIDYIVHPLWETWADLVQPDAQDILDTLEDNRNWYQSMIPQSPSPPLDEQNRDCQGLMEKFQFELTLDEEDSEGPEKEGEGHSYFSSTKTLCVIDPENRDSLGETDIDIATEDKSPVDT
Outline: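 HEK293 ACTOne cells with CNG channel (1000/well), endogenous PDE4; membrane potential dye, compounds up to 22.9 uM final. Fluorescence Ex 535/Em 590; RO 20-1724 (100 uM final) as reference.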

[6] = biological target: Guanine nucleotide-binding protein G(i) subunit alpha-1 (Homo sapiens) (UniProt P63096); experiment: qHTS Assay for Inhibitors of RGS12 GoLoco Motif Activity (Green Fluorophore) (AID 879);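 further: 0% = labeled peptide with Gαi1 and full inhibition = labeled peptide alone without protein; negative values mean loss of peptide binding seen as reduced polarization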
Outline: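 A drop in FITC polarization marked displacement of the FITC-tagged RGS12 GoLoco peptide (10 nM) from Gαi1 (50 nM). Compounds were incubated 10 min at room temperature in Tris pH 7.5 buffer containing 150 mM NaCl, 0.1 mM GDP and 0.05% NP40; unlabeled peptide titration served as control.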

[7] = biological target: Pyruvate kinase (Leishmania mexicana) (UniProt Q27686); experiment: qHTS Validation Assay for Inhibitors of Leishmania Mexicana Pyruvate Kinase (AID 945);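 further: 0% = DMSO only neutral control wells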
Sequence of Pyruvate kinase (Leishmania mexicana) (Q27686 2-499 E452W): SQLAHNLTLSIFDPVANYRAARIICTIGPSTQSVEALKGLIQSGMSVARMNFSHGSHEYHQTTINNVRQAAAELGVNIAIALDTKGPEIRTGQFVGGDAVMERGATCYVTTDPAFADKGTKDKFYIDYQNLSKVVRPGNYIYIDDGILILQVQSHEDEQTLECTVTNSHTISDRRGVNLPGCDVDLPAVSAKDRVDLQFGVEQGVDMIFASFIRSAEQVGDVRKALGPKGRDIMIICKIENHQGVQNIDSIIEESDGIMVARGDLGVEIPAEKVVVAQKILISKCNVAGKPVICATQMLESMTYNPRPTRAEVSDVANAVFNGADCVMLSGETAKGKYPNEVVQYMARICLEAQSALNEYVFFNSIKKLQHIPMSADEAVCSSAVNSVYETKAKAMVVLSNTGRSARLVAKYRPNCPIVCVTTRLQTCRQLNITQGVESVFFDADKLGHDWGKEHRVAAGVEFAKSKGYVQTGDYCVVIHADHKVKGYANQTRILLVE
Outline: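 Eight-point qHTS titrations in triplicate, data normalized to DMSO neutral control. Reaction: 0.2 nM LmPYK E451W mutant, 0.5 mM PEP, 0.1 mM ADP, 7 mM MgCl2, pH 7.2, one hour at room temperature; luminescent ATP detection.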

[8] = biological target: Pyruvate kinase PKM (Homo sapiens) (UniProt P14618); experiment: qHTS Assay for Activators of Human Muscle Pyruvate Kinase (AID 954; active means well fitted curve in the direction sought with a large enough effect, not every such curve was filed as active;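 further: 0% = uninhibited enzyme and -100% = no enzyme or full thiadiazolimine inhibition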)
Outline: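 Compound pinned into substrate mix (0.5 mM PEP, 0.1 mM ADP), then 0.1 nM PKM2 added; 1 h, RT. Stop/detection luciferase reagent added, luminescence read. Normalized to no-inhibition and no-enzyme or reference-inhibitor controls.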

[9] = biological target: Alpha-galactosidase A (Homo sapiens) (UniProt P06280); experiment: Counterscreen for Glucocerebrosidase Inhibitors: qHTS Assay for Human alpha-Galactosidase at pH 4.5 (AID 992); further: 0% is about no effect
Outline: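 Steps: enzyme (2 nM final), then compound across 0.7 nM to 77 uM, then 80 uM fluorogenic galactopyranoside substrate; incubate 20 min at room temperature; quench at pH 10; measure fluorescence at 365/440 nm.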

[10] = biological target: alpha-glucosidase (Oryza sativa, rice) (UniProt Q653V4); experiment: Counterscreen for Glucocerebrosidase Inhibitors: qHTS Assay for Rice alpha-Glucosidase at pH 5.0 (AID 997);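 further: 0% = full activity with enzyme and -100% = basal without enzyme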
Outline: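 Endpoint fluorogenic assay at pH 5.0: compounds (0.7 nM to 77 uM) titrated against 4 nM rice enzyme and 400 uM 4-MU-alpha-glucoside for 20 min at room temperature; NaOH/glycine stop, read ex 365/em 440 nm, Hill-fitted AC50.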

[11] = biological target: Cytochrome P450 1A2 (Homo sapiens) (UniProt P05177); experiment: p450-cyp1a2 (AID 410; calls by dose curve; further: potency means the concentration at half of the fitted maximal effect;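 on activity change, negative = inhibition: -100% = full effect of reference inhibitor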)
Sequence of Cytochrome P450 1A2 (Homo sapiens) (P05177 whole entry, looked up): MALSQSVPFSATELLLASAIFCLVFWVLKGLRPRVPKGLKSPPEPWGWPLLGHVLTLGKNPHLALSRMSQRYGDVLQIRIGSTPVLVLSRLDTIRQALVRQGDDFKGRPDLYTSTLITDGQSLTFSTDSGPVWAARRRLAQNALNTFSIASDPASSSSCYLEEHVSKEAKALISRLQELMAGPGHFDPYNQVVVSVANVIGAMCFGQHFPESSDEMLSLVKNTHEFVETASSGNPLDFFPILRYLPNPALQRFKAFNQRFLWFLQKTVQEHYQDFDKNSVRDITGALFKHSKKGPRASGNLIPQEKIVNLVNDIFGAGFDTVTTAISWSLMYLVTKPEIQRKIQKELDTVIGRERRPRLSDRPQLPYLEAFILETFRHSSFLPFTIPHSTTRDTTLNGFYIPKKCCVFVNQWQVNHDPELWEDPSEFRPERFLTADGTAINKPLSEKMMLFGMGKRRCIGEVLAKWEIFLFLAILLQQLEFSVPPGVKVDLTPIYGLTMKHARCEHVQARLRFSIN
Outline: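 Luminescent demethylation readout: Luciferin-ME (100uM, equal to Km) turned over by 20nM CYP1A2 for 60 min at room temperature after NADPH regeneration addition, following 10 min compound preincubation. Normalization used 57 uM furafylline as full inhibition.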

[12] = biological target: Ubiquitin carboxyl-terminal hydrolase 1 (Homo sapiens) (UniProt O94782); experiment: Inhibitors of USP1/UAF1: Pilot qHTS (AID 504865);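 further: rhodamine fluorescence freed from ubiquitin-rhodamine substrate followed over time; top concentration of the series differs between compounds; on the % scale 0 is the no-effect control and ±100 the full control effect; nearly all actives have a fitted effect of over 35% in size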
Outline: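 USP1/UAF1 complex at 1 nM preincubated 15 min at room temperature with compound, then Ub-Rho substrate added at 150 nM final. Fluorescence (480/540 nm) read kinetically in 50 mM HEPES pH 7.8, 0.5 mM EDTA, 1 mM TCEP, 0.1 mg/ml BSA, 0.01% Tween-20.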

[13] = biological target: Cytochrome P450 2C9 (Homo sapiens) (UniProt P11712); experiment: qHTS Assay for Inhibitors and Substrates of Cytochrome P450 2C9 (AID 883); further: nearly all actives have a fitted effect of over 60% in size; further: potency means the concentration at half of the fitted maximal effect; on activity change, negative = inhibition: on the % scale 0 is the no-effect control and ±100 the full control effect
Sequence of Cytochrome P450 2C9 (Homo sapiens) (P11712 whole entry, looked up): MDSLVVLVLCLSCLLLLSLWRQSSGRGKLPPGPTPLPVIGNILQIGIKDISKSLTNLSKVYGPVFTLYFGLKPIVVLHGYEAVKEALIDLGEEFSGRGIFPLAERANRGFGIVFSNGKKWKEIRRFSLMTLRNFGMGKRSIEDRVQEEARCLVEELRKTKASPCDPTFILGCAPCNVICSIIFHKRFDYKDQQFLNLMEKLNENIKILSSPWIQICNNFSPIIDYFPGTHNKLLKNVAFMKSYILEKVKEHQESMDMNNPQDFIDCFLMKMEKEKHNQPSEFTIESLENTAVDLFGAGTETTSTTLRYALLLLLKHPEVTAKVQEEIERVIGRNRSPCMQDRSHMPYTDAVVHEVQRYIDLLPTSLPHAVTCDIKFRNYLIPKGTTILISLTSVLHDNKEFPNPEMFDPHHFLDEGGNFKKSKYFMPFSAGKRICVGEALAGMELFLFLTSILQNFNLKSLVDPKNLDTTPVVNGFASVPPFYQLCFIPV
Outline: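 Signal: luciferase luminescence reporting luciferin produced by CYP2C9. Conditions: 10nM enzyme, Luciferin-H 100uM at KM, 25mM KPO4, 37C, 60 min NADPH-driven reaction. Reference: 57uM sulphaphenazole as 100% inhibition.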

[14] = biological target: Cytochrome P450 3A4 (Homo sapiens) (UniProt P08684); experiment: qHTS Assay for Activators of Cytochrome P450 3A4 (AID 885); further: nearly all actives have a fitted effect of over 65% in size
Sequence of Cytochrome P450 3A4 (Homo sapiens) (P08684 whole entry, looked up): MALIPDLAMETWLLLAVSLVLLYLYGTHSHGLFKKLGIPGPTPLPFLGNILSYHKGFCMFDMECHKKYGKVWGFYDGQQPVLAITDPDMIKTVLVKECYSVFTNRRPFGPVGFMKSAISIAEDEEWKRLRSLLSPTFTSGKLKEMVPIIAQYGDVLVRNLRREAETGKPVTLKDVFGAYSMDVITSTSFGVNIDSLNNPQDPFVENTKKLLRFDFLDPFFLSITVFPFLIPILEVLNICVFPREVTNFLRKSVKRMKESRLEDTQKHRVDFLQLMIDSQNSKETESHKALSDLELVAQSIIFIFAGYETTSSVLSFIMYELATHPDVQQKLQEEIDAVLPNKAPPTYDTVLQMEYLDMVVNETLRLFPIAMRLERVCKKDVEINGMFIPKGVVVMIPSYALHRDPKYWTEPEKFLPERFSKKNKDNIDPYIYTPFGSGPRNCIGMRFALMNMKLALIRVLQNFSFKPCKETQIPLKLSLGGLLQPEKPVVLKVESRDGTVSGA
Outline: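 Human CYP3A4 dealkylates Luciferin-PPXE to luciferin, which luciferase detection converts to light. Substrate was at its KM (25uM), buffer 200mM KPO4, reaction 60 min at RT.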

[15] = biological target: Cytochrome P450 2D6 (Homo sapiens) (UniProt P10635); experiment: qHTS Assay for Inhibitors and Substrates of Cytochrome P450 2D6 (AID 891); further: nearly all actives have a fitted effect of over 60% in size; further: potency means the concentration at half of the fitted maximal effect;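 on activity change, negative = inhibition: luciferin methyl ether substrate demethylated by CYP2D6 with NADPH regeneration; on the % scale 0 is the no-effect control and ±100 the full control effect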
Sequence of Cytochrome P450 2D6 (Homo sapiens) (P10635 whole entry, looked up): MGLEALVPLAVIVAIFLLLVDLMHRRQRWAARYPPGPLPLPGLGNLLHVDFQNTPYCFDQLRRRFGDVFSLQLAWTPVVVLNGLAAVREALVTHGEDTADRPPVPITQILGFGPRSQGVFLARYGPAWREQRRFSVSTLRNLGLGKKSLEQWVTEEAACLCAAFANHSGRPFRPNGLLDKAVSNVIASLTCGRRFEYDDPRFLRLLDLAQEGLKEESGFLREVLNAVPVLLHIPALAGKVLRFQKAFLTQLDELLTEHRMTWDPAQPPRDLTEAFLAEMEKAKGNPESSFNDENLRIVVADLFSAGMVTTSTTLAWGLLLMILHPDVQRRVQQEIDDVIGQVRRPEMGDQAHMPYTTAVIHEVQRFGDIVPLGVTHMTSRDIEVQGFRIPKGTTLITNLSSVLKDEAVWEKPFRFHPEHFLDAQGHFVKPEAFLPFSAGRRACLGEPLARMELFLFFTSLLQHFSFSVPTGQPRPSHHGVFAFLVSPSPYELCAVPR
Outline: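 Luminescent read-out of luciferin formed by 5 nM human CYP2D6 demethylating 30 uM Luciferin-ME EGE (Km level) over 60 min at room temperature after NADPH regeneration addition. Data normalized to full inhibition by 1.43 uM quinidine.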

[16] = biological target: Cytochrome P450 2C19 (Homo sapiens) (UniProt P33261); experiment: qHTS Assay for Inhibitors and Substrates of Cytochrome P450 2C19 (AID 899); further: nearly all actives have a fitted effect of over 60% in size; further: potency means the concentration at half of the fitted maximal effect
Sequence of Cytochrome P450 2C19 (Homo sapiens) (P33261 whole entry, looked up): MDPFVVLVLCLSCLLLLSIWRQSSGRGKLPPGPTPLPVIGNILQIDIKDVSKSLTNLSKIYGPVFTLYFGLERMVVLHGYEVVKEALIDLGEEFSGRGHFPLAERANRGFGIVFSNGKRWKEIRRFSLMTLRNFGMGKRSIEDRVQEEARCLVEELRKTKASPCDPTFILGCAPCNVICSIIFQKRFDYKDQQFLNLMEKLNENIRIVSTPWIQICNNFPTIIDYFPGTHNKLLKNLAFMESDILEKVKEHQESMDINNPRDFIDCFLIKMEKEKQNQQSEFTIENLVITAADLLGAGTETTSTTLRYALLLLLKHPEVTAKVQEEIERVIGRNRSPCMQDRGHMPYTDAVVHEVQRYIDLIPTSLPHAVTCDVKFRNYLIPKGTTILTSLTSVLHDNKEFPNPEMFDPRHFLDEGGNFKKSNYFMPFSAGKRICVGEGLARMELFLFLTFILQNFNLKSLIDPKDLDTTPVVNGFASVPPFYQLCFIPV
Outline: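 Signal comes from luciferase acting on luciferin released by CYP2C19-mediated hydroxylation of Luciferin-H EGE, 10uM (KM). Assay mix: 5nM enzyme, 50mM KPO4; 60 min at 37C with NADPH regeneration. Data normalized against 57uM ketoconazole.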

[17] = biological target: DNA dC->dU-editing enzyme APOBEC-3G (Homo sapiens) (UniProt Q9HC16); experiment: qHTS for inhibitors of Vif-A3G interactions: Validation (AID 588379); further: 0% is about no effect
Sequence of DNA dC->dU-editing enzyme APOBEC-3G (Homo sapiens) (Q9HC16 whole entry, looked up): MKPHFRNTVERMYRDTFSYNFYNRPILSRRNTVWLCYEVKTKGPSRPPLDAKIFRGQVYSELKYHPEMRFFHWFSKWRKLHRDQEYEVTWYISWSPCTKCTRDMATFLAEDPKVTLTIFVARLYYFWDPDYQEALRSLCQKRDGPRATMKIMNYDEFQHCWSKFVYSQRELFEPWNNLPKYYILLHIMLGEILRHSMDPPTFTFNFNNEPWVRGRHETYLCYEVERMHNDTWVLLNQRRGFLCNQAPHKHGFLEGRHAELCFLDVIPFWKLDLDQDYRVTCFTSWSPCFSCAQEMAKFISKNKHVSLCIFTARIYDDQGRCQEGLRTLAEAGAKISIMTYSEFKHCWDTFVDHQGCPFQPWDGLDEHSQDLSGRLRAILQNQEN
Outline: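 Yellow fluorescence (Ex 488, Em 500-530) of Vif-coexpressing HeLa A3G-eYFP cells, scanned by Acumen cytometer, reports blocked A3G degradation. Cells plated at 700/well overnight at 37 deg C before compound addition, then a further overnight compound incubation at 37 deg C.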

[18] = biological target: Cytochrome P450 3A4 (Homo sapiens) (UniProt P08684); experiment: qHTS Assay for Inhibitors and Substrates of Cytochrome P450 3A4 (AID 884); further: potency means the concentration at half of the fitted maximal effect; nearly all actives have a fitted effect of over 50% in size
Outline: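 Luminescent readout of luciferin produced by CYP3A4 (20 nM) dealkylation of Luciferin-PPXE, 25 uM (its KM). NADPH-driven reaction ran 60 min at RT after 10 min compound preincubation; data scaled to 57 uM ketoconazole as 100% inhibition.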

Clc1ccc(C(c2ccc(Cl)cc2)n2cc[n+](C[C@@H](OCc3ccc(Cl)cc3Cl)c3ccc(Cl)cc3Cl)c2)cc1
inactive: activity change, negative = inhibition [1] -7.48% [at 38 µM] | Potency [2] > 46 µM | Potency [3] > 46 µM | Potency [4] | Potency [5] | outcome [6] | Potency [7] | outcome [8] | outcome [9] | outcome [10]

O[C@@H]1[C@@H]2c3cc4c(cc3CN3CCC(=C[C@@H]1O)[C@H]23)OCO4
active: Potency [11] 15.8 µM
inactive: Potency [2] > 20.6 µM | Potency [3] > 20.6 µM | Potency [4] | Potency [5] | Potency [12]

CN1CCc2cc3c(cc2C(=O)Cc2ccc4c(c2C1)OCO4)OCO3
active: Potency [11] 39.8 µM | Potency [15] 0.0501 µM | Potency [16] 10 µM
inactive: Potency [2] > 46 µM | Potency [3] > 46 µM | Potency [4] | Potency [13] | Potency [14] | outcome [17]

N[C@@H](Cc1c[nH]c2ccccc12)C(=O)NCC(=O)O (H-Trp-Gly-OH)
inactive: Potency [11] | Potency [2] > 46 µM | Potency [3] > 46 µM | Potency [4] | Potency [5] | Potency [13] | Potency [15]

CC1=CC(=O)CC(C)(C)[C@@]1(O)/C=C\C(C)=C\C(=O)O
inactive: Potency [11] | Potency [2] > 46 µM | Potency [3] > 46 µM | Potency [4] | Potency [5] | Potency [13] | Potency [15] | Potency [16]

COc1ccc(-c2cc(=O)c3ccc(O)cc3o2)cc1
active: Potency [11] 0.158 µM | Potency [18] 7.94 µM | Potency [16] 3.16 µM
inactive: Potency [2] > 46 µM | Potency [3] > 46 µM | Potency [4] | Potency [14] | Potency [15] | outcome [17]

COc1cc(C(=O)O[C@@H]2CC(C)=CC[C@@]3(C)CC[C@](O)(C(C)C)[C@H]23)ccc1O
inactive: Potency [2] > 46 µM | Potency [3] > 46 µM | Potency [4] | Potency [5]
active: Potency [11] 15.8 µM | Potency [13] 15.8 µM

O=C(CCc1ccc(O)cc1)c1c(O)cc(O)cc1O[C@@H]1O[C@@H](CO)[C@@H](O)[C@@H](O)[C@H]1O
inactive: Potency [11] | Potency [2] > 46 µM | Potency [3] > 46 µM | Potency [4] | Potency [5] | Potency [15]
active: Potency [13] 31.6 µM

O=c1cc(-c2ccccc2O)oc2c1ccc1ccccc12
active: Potency [11] 0.501 µM
inactive: Potency [2] > 46 µM | Potency [3] > 46 µM | Potency [4] | Potency [5] | Potency [14] | Potency [15] | outcome [17]
